Source: PubChem (National Center for Advancing Translational Sciences (NCATS))
The list is not random: actives were taken first. Their share in the collection is about 19%.
TDP1 cell CPT: growth inhibition of DT40 Tdp1-/-;hTDP1 cells with camptothecin (screen for TDP1 inhibitors). 420,000 compounds, 12% hits. Potency, µM (series often up to 46.2 µM), usual class: inhibitors. chicken DT40 Tdp1-/-;hTDP1 cells + 20 nM CPT, ATP luminescence, 48 h. AID 686979; further: nearly all actives have a fitted effect of over 55% in size
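Cell growth measured by CellTiter-Glo luminescence after a minimum 48 h, 37 C compound exposure with 20 nM CPT in Tdp1-knockout DT40 cells stably expressing hTDP1, seeded 400/well; qHTS titration format.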
IL-1B inflam inh: blocks inflammasome-driven IL-1 beta release | activity change, % at 57.5 µM | 360,000 compounds, 4.7% hits | THP-1 LPS/ATP IL-1B secretion, AlphaLISA, 16 h; active compounds read low | AID 743279; in the data active means activity change below about -50%; inconclusive means mostly about -30% to -49%
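THP-1 cells pretreated 1 hr with compounds (up to 57.5 uM final), then stimulated with LPS (250 ng/mL final) plus ATP (1.25 mM final); secreted IL-1B measured by AlphaLISA after 16 hr, decreased signal indicating inhibition.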
HT1080-NT tox: kills 2HG-producing HT-1080-NT fibrosarcoma cells. Potency, µM (highest dose often 46.1 µM), most hits filed as cytotoxic. HT-1080-NT fibrosarcoma viability, CellTiter-Glo ATP luminescence, 48 h. AID 686970. 360,000 compounds, 1.6% hits;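 further: NT is the 2HG producing partner of a matched IDH1 knockdown line; nearly all actives have a fitted effect of over 55% in size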
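HT-1080-NT; 750 cells/well; 5% FBS RPMI; 48 h compound, 37 degrees C; CellTiter-Glo luminescence; curve fitting and curve-class assignment.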
HT1080 IDH1KD tx: kills HT-1080 cells with IDH1 knockdown; HT-1080 IDH1 knockdown viability, ATP luminescence, 48 h; 360,000 compounds, 2% hits; Potency, µM (top dose mostly 46.1 µM), actives largely listed as cytotoxic
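CellTiter-Glo luminescence after 48 h compound exposure at 37 degrees C of IDH1-knockdown HT-1080 cells in 5% FBS RPMI. %Activity scaled between DMSO wells and cell-free media wells, with curves fitted and assigned curve classes.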
TDP1 cell noCPT: qHTS for Inhibitors of human tyrosyl-DNA phosphodiesterase 1 (TDP1): qHTS in cells in absence of CPT; DT40 Tdp1-/- hTDP1 cells, no CPT, ATP luminescence, 48 h; 420,000 compounds, 15% hits; Potency, µM (titrated, usually from 46.2 µM), hits mostly inhibitors; further: nearly all actives have a fitted effect of over 55% in size
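Chicken DT40 Tdp1-/- cells complemented with human TDP1, screened without camptothecin (DMSO vehicle only), 400 cells/well. Compounds pin-transferred, cells incubated at 37 °C for at least 48 hr. Growth read as ATP-dependent luminescence (CellTiter-Glo, 30 min at RT).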
uPA surface inh: inhibitors of cell surface uPA generation; cell surface uPA generation assay, qHTS; Potency, µM (highest dose often 38.3 µM), usual class: inhibitors; 330,000 compounds, 0.31% hits; AID 540303; active means well fitted inhibition curve with a large enough effect; inconclusive means small, poorly fitted or top-dose-only effect; inactive means no such curve, though single readings can be large or run the other way; tested in mouse RAW 264.7 cells; further: nearly all actives have a fitted effect of over 55% in size
A number is an active result; - = inactive; ? = inconclusive; . = no result shown; [ ] = dose if it differs, or a comment. Unless noted, the call rests on the fitted dose curve; in most records, active means well fitted curve in the direction sought with a large enough effect; inconclusive means small, poorly fitted or top-dose-only effect, or another doubt; inactive means no such curve, though single readings can be large; an effect the other way counts as inactive or inconclusive.

SMILES | TDP1 cell CPT | IL-1B inflam inh | HT1080-NT tox | HT1080 IDH1KD tx | TDP1 cell noCPT | uPA surface inh
COc1cc(-c2coc3c(C(=O)NCc4ccc(C(F)(F)F)cc4)cccc23)ccc1O | 15µM | ? | ? | 26µM | 21µM | .
O=c1[nH]cnc2scc(-c3ccccc3)c12 | - | - | - | - | - | -
COc1ccc(Oc2ccccc2C=O)cc1 | 12µM | - | - | - | 5.8µM | -
COC(=O)c1nccc2c1[nH]c1ccccc12 | ? | - | - | - | 23.1µM | -
CC(C)C(=O)C1=Cc2cccc([N+](=O)[O-])c2OC1N1CCOCC1 (configuration not stated) | ? | -60 | - | - | ? | ?
COc1cc(-c2ccc(C(F)(F)F)cn2)cc2c1OCCN(S(=O)(=O)C[C@]13CC[C@H](CC1=O)C3(C)C)C2 | -[9.04 µM] | . | . | . | - | .
COc1ccc(NC(=O)c2cccc(NC(=O)c3ccccc3)c2)cc1 | - | ? | - | - | ? | -
Brc1ccc(N/N=C(/N=Nc2nn[nH]n2)c2ccccc2)cc1 | 2.9µM | - | ? | 2.9µM | 2.6µM | ?
O=C(CSc1oc(-c2ccccc2)nc1S(=O)(=O)c1ccc(Br)cc1)c1ccccc1 | ? | . | . | . | 10µM | .
O=C(Nc1nnc(C2CC2)o1)c1ccc(S(=O)(=O)N2CCCCC2)cc1 | ? | -69 | - | - | ? | -
COc1ccc(Cl)cc1NC(=O)CCCS(=O)(=O)c1nc(-c2ccc(OC)c(OC)c2)cc(C(F)(F)F)n1 | 1.5µM | . | . | . | 2.1µM | .
O=C(NNC(=O)c1cc2ccccc2[nH]1)OCc1ccccc1 | . | . | . | . | . | -
CCCCCCCCN1CC(Cc2cc3ccccc3c3ccccc23)N(c2ccccc2)c2ccccc2C1=O (configuration not stated) | ? | - | - | - | ? | .
COc1ccc(C(=O)N2CCC3(CCN(Cc4ccccc4)CC3)CC2)cc1 | - | . | . | . | - | .
CCN(C(=O)COC(=O)CCC(=O)c1cccs1)c1c(N)n(Cc2ccccc2)c(=O)[nH]c1=O | - | - | - | - | - | -
Cc1c(O)ccc2c(CN(C)Cc3ccccc3)cc(=O)oc12 | ? | - | - | - | 18.4µM | -
CC(C)(C)OC(=O)N1CCC(C(=O)Nc2cccc(C(=O)NCCCc3ccccc3)c2)CC1 | 15µM | - | - | - | 21µM | ?
COc1ccc(Nc2ncc(C(=O)Nc3cccc(OC)c3)c3ccccc23)cc1 | ? | . | . | . | - | .
Cc1ccccc1NC(=O)CN1C(=O)C2(SCC(=O)N2c2ccc(F)cc2)c2ccccc21 (configuration not stated) | - | . | . | . | - | .
CCOC(=O)c1ccc(NC(=O)c2cc(C)nc3ccccc23)cc1 | - | - | - | - | - | -
O=C(CSc1nc2ccccc2c(=O)n1-c1ccccc1)NCC1CCCO1 (configuration not stated) | - | - | - | - | ? | -
Cc1ccc(S(=O)(=O)Nc2ccc(-c3cn4ccc(C)cc4n3)cc2)cc1 | ? | - | - | - | 15µM | -
COCCCn1c(SCC(=O)Nc2ccc(C)cc2)nc2ccccc2c1=O | - | - | - | - | ? | -
Cc1ncc(COC(=O)C(C)C)c2cc(C(=O)Nc3ccccc3C(F)(F)F)c(=O)oc12 | - | . | . | . | - | .
Cc1ccc(O)c(-c2cc(C(=O)Nc3cccnc3)[nH]n2)c1 | - | ? | - | - | - | -
CCN(C(=O)c1cc2c(=O)[nH]c3ccc(C)cc3c2s1)c1ccc(F)cc1 | ? | - | - | - | ? | -
Cc1ccc(C(=O)Oc2cc(N)n(S(=O)(=O)c3ccc(C)cc3)n2)cc1 | - | - | - | - | - | -
COC(=O)C1CCN(C(=O)COC(=O)CCc2nc3ccccc3c(=O)[nH]2)CC1 | - | - | - | - | - | -
Nc1nc(NCc2ccco2)nc(N2CCN(Cc3ccccc3)CC2)c1[N+](=O)[O-] | ? | - | - | - | 18.4µM | -
CCOc1ccc(NC(=O)NCCN2CCN(c3cc(Cl)ccc3C)CC2)cc1 | 21µM | . | . | . | ? | .
